# G9a block: inhibitors of human histone lysine methyltransferase G9a; Q96KQ7; G9a H3K9 monomethylation, AlphaScreen, 2 h; Potency, µM (doses to about 102 µM), for the others: at the top dose activity, negative = inhibition, actives largely listed as inhibitors; 350,000 compounds, 8.8% hits; also: potency is read from the fitted curve at half-maximal effect; % is scaled to controls: 0 for no effect and ±100 for the full control effect; nearly all actives have a fitted effect of over 75% in size
#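 Enzyme 20 nM + cpd, 15 min RT; add b-H3K9 pep 500 nM / SAM 20 uM; 2 h RT; anti-H3K9me1 Ab 0.5 ug/mL + SA donor / anti-rabbit acceptor beads 20 ug/mL each, 10 min; AlphaScreen read.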
# CtBP-E1A blk: blocks the CtBP interaction with E1A; AlphaScreen GST-E1A/His-CtBP binding, 1536-well; stronger effect = lower value; activity change, % (test concentration not listed); 340,000 compounds, 0.49% hits; in the data active = activity change below about -65%; inconclusive = mostly about -30% to -63%; also: % is scaled to controls: 0 for no effect and ±100 for the full control effect
#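 Protein mix (5X: 125 nM each GST-E1A, His-CtBP) was incubated with pinned compound 2 h at 37 deg C in dark, in 50 mM Tris pH 8.0 buffer with 300 mM NaCl. Glutathione donor and nickel acceptor beads followed; AlphaScreen signal read after 1 h.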
# HP1b chromo inh: inhibitors of HP1-beta chromodomain binding to methylated histone tails; P83916; AlphaScreen HP1-beta / biotin-H3K9me3 peptide binding; 390,000 compounds, 0.56% hits; Potency, µM (doses to about 114 µM), for inactives: top-dose activity change, negative = inhibition, usual class: inhibitors; also: potency is read from the fitted curve at half-maximal effect; nearly all actives have a fitted effect of over 70% in size
#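 HP1-beta protein (50 nM final) preincubated 30 min at room temperature with biotinylated H3(1-18)K9me3 peptide (50 nM) in PBS pH 7.4, 0.01% Tween-20, then compound added for 30 min. AlphaScreen streptavidin donor/nickel chelate acceptor beads (10 ug/mL final), 30 min dark, luminescence read.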
# Six1-Eya2 inh: Six1/Eya2 interaction inhibition; Q15475+O00167; AlphaScreen GST-Six1/His-Eya2 binding, biochemical; stronger effect = lower value; activity change, % (concentration not given with the values); 360,000 compounds, 0.56% hits; AID 651725; in the data active = activity change below about -65%; inconclusive = mostly about -30% to -63%; also: % is scaled to controls: 0 for no effect and ±100 for the full control effect
#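 Homogeneous AlphaScreen proximity assay pairing GST-Six1 with His-tagged Eya2 (added as 5X mix: 250 nM and 500 nM) in 50 mM Tris pH 8.0, 300 mM NaCl, 1 mM TCEP. Glutathione donor and nickel acceptor beads; 1 h, 37 °C, dark.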
# JMJD2A Tudor: blocks the human JMJD2A Tudor domain. O75164. AlphaScreen JMJD2A-Tudor / H3K4me3 peptide binding. Potency, µM (top dose mostly 114 µM), for inactives: at the top dose activity change, negative = inhibition, most hits filed as inhibitors. 390,000 compounds, 4.4% hits; also: potency is read from the fitted curve at half-maximal effect; % is scaled to controls: 0 for no effect and ±100 for the full control effect; nearly all actives have a fitted effect of over 50% in size
# Target sequence (O75164 whole entry, looked up, the tested form may be a part): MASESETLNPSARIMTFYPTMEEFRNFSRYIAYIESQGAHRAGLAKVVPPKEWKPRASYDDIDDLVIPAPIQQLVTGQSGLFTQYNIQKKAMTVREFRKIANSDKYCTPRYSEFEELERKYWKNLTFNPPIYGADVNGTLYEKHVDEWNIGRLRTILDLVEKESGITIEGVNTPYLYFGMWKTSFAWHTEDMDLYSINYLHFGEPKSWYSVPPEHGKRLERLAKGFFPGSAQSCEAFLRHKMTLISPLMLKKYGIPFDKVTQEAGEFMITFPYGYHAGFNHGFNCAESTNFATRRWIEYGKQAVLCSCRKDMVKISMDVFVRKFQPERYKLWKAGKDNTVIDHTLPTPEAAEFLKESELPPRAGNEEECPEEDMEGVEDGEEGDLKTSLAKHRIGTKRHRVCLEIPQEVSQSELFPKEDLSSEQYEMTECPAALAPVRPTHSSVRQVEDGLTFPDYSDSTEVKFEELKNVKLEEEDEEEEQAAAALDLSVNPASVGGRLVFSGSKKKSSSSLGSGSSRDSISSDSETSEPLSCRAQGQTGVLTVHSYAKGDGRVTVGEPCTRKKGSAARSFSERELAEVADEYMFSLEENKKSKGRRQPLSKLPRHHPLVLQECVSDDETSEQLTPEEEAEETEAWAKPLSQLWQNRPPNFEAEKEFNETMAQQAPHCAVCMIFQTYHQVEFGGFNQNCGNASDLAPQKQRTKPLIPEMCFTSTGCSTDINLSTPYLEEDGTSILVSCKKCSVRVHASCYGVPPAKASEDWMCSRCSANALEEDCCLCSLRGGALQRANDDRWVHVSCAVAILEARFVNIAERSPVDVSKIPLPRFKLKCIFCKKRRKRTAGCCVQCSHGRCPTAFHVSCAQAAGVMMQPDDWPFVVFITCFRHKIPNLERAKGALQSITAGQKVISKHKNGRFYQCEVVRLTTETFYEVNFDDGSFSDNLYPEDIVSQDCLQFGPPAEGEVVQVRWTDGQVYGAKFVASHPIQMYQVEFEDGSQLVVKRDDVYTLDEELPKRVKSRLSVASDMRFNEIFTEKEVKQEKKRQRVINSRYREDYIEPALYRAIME
# BAZ2B block: inhibitors of human BAZ2B bromodomain | 360,000 compounds, 4.4% hits | AlphaScreen BAZ2B-H3K14Ac peptide displacement | Q9UIF8 | Potency, µM (top dose mostly 114 µM), for inactives: at the highest dose activity change, negative = inhibition, usual class: inhibitors; also: potency is read from the fitted curve at half-maximal effect; % is scaled to controls: 0 for no effect and ±100 for the full control effect; nearly all actives have a fitted effect of over 60% in size
#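 Inhibition is scored as reduced AlphaScreen emission. The BAZ2B/b-H3(5-23)K14Ac complex (50 nM each) in PBS pH 7.4, 0.01% Tween-20 meets compound (up to 110 uM) for 30 min at RT before bead addition.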
# * = called active by the depositor; ? = inconclusive; / = no result shown; ! = a repeat was not active; [ ] = dose if it differs, or a comment. A selection: hits, their analogues and other compounds. The true share with any hit is near 10%. Unless noted, calls follow the shape of the dose curve; as a rule, active = well fitted inhibition curve with a large enough effect; inconclusive = small, poorly fitted or top-dose-only effect; inactive = no such curve, though single readings can be large or run the other way.
SMILES,G9a block,CtBP-E1A blk,HP1b chromo inh,Six1-Eya2 inh,JMJD2A Tudor,BAZ2B block
CCN(CC)c1ccc(C(=O)OCC(=O)NC2CCCCC2C)cc1 (stereo not given),-11%,-1,1%,4,50µM*,7%
COc1ccc(S(=O)(=O)N(C)CC(=O)Nc2ccccc2SC)cc1,72%[59 µM],4,31%,7,-5%,38%
COc1cc(N=c2ssnc2Cl)c(OC)cc1Cl,1.1µM*,?,11µM*,-5,25µM*,28µM*
N#CC1=C(N)N2C(=C(C#N)C1c1cccc(Br)c1)Nc1ccccc12 (stereo not given),10µM*,4,49%,7,-10%,3%
CCOc1ccc(C(=O)c2oc3ccccc3c2NC(=O)c2cc(=O)c3ccc(C)cc3o2)cc1,10%[59 µM],/,84%,/,5%,2%
Cc1ccccc1OCc1ccc(-c2nc(C#N)c(N3CCC(C(N)=O)CC3)o2)o1,10µM*,/,-5%,/,?,?
Cc1ccc(CN2C(=O)C3CCCN3c3ccc(C#N)cc32)cc1 (stereo not given),20µM*,/,/,/,/,-18%
O=C(NCc1ccc2c(c1)OCO2)C(C(=O)c1ccccc1)n1cc(Cl)ccc1=O (stereo not given),50µM*,0,34%,5,-7%,-5%
O=C(C(=O)N1CCCc2ccccc21)N1CCCc2ccccc21,12%[59 µM],-2,19%,8,-6%,-1%
Cc1c(NC2=C(Cl)C(=O)N(c3ccccc3Cl)C2=O)c(=O)n(-c2ccccc2)n1C,40µM*,-1,2%,-6,?,-38%
Cc1ccc(C)c(C(C)NC(=O)c2ccc(Br)o2)c1 (stereo not given),50µM*,-11,59%,17,-8%,10%
COc1ccc(CNC(=O)C(CC(C)C)NS(=O)(=O)c2ccc3c(c2)oc(=O)n3C)cc1 (stereo not given),-25%[59 µM],/,16%,/,-17%,-17%
COC(c1ccccc1)c1nnc(CCC(=O)N2CCN(C3CCCC3)CC2)o1 (stereo not given),12%[0.501 µM],-7,29%,7,-3%,-2%
COc1ccc(CNC(=O)C(=O)NCC(c2cccnc2)N2CCN(c3ccccc3F)CC2)cc1 (stereo not given),39%[59 µM],/,18%,/,-11%,0%
Cc1cc(C(=O)N/N=C/c2ccc(N(C)C)o2)cs1,?,-6,3%,-7,-19%,-26%
COC(=O)c1c(SCc2ccc(C#N)cc2)nc(=O)[nH]c1C,6%,1,29%,-5,-9%,-11%
CS(=O)(=O)c1ccc2nc(NC(=O)c3ccccc3Br)sc2c1,50µM*,-7,34%,4,-8%,-2%
CCN1CCN(c2ccc(S(=O)(=O)N3CCOCC3)cc2NC(=O)/C=C/c2cccc(OC)c2OC)CC1,28µM*,-16,9%,-7,-12%,-12%
N#Cc1nc(-c2ccc(COc3ccccc3)o2)oc1N1CCN(c2ccccc2)CC1,?,/,18%,/,-14%,?
CCOC(=O)Cc1csc(NC(=O)c2ccc(Br)o2)n1,9%,1,24%,2,-16%,?
COc1ccc(C(=O)Nc2ccc(NC(=O)Cc3ccccc3)cn2)cc1,11µM*,-1,32%,9,-10%,14%
CCOc1ccc2[nH]c(=O)c(CN(CCN3CCCC3)C(=S)Nc3ccccc3OC)cc2c1,-44%,-1,19%,-9,-15%,-25%
O=C(Cc1ccc(S(=O)(=O)N2CCOCC2)s1)Nc1cc(C(F)(F)F)ccc1N1CCCC1,50µM*,-6,17%,-10,?,-5%
NNC1=N[C@H]2CS(=O)(=O)C[C@H]2S1,9%[59 µM],7,10%,-9,8.9µM*,-5%
COc1ccc(CC(=O)Nc2sc3c(c2C(=O)Nc2ccc(C)cc2)CCCCC3)cc1,10µM*,/,5%,/,56µM*,56µM*
SMILES,G9a block,CtBP-E1A blk,HP1b chromo inh,Six1-Eya2 inh,JMJD2A Tudor,BAZ2B block
O=C(CCn1c(=O)c2cccn2c2cccnc21)N1CCN(c2cccc(Cl)c2)CC1,?,1,-15%,-1,16µM*!,-32%
CC(=O)Nc1ccc(NS(=O)(=O)c2c(C(=O)N3CCC(C)CC3)c(C)n(C)c2C)cc1,15%[59 µM],/,28%,/,-12%,-20%
COc1ccc(C(=O)N/N=C(\Cc2ncc[nH]2)c2ccccc2)cc1,2%,1,36%,?,-22%,?
CCc1nc2ccc(C(=O)NCc3cccs3)cn2c1N(CC)Cc1cccc(Br)c1,/,-4,/,-6,/,/
CCOc1ccc(/C=C/C(=O)Nc2ccc(N3CCOCC3)cc2)cc1,/,-4,-9%,-7,25µM*,-3%
CCCCn1c(N)c(N(CC(C)C)C(=O)C2CCC2)c(=O)[nH]c1=O,15%[12.7 µM],8,31%,0,12%,-2%
C#CCOCCOCCOCCNc1nc(N2CCN(C(=O)[C@H](CCC(=O)O)n3cc(C(N)[C@H](C)CC)nn3)CC2)nc(N2CCN(C(=O)[C@H](Cc3ccc(O)cc3)n3cc(C(N)[C@H](C)CC)nn3)CC2)n1 (stereo not given in full),-130%[59 µM],-13,76%,-20,40µM*,50µM*
